High-throughput results from PubChem.
A selection: hits, their analogues and other compounds. The true share with any hit is near 2.7%.
ERa SRC1 pot: enhances coactivator binding to human estrogen receptor alpha | AID 639 | P03372 | actives 1.3% (n = 86,000) | TR-FRET ERalpha-LBD/SRC-Cy5 coactivator binding, 2 h; 100 = basal binding, no effect | coactivator binding (% of control), % at 25.6 µM; in the data active = activity above about 200%;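 note: binding measured in presence of low estradiol as agonist stimulus; 0% = peptide alone without receptor and 100% = receptor with peptide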
Target sequence (P03372 whole entry, looked up, the tested form may be a part): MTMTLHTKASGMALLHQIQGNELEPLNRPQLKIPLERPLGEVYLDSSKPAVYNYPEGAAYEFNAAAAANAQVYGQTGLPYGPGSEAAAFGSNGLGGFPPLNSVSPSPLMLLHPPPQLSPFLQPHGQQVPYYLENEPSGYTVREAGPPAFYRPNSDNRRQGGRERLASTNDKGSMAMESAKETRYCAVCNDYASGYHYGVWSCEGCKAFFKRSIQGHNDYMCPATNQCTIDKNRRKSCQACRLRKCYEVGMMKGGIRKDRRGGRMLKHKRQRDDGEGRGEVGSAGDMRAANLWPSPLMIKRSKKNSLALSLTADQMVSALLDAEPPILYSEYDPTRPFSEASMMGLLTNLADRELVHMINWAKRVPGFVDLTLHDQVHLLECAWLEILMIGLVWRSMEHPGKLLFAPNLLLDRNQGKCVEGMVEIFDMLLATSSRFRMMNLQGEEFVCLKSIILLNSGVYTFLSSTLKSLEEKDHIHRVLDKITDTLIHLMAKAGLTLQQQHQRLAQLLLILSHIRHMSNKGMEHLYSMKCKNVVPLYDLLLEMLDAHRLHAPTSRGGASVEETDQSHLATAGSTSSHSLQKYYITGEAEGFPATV
ERb SRC1 inh: ER-beta (human) coactivator binding inhibition; actives 1.3% (n = 86,000); Q92731; AID 633; inhibition, % at 25.6 µM; TR-FRET ER-beta LBD / SRC1-Cy5 peptide binding; receptor agonist-loaded with 1 µM estradiol;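 active = compounds whose percent inhibition of the receptor-coactivator binding signal exceeds about 50% in the single-dose screen, limit read from the data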;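 note: 0% = receptor plus peptide wells without compound and 100% = peptide-only wells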
MRP resist rev: reverses drug resistance mediated by MRP | H69AR cells + 2 uM doxorubicin, CellTiter-Glo, 72 h | differential viability (reversal), % at 10 µM | actives 0.04% (n = 85,000);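 active = viability drop by adding the cancer drug above about 55%, with treated viability meeting a 40% cutoff, limit read from the data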;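 note: viability without doxorubicin minus viability with 2 µM doxorubicin for each compound; larger differential means the compound sensitizes cells more to doxorubicin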
ERa coact inh: blocks coactivator binding to human estrogen receptor alpha | P03372 | TR-FRET ER-alpha LBD / SRC-1 peptide, estradiol-bound | inhibition, % at 25.6 µM | actives 1.7% (n = 86,000) | AID 629; in the data active = inhibition above about 50%;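 note: 0% = receptor plus peptide control and 100% = peptide only without receptor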
MRP1 act: activates MRP-1; H69AR cells + doxorubicin, viability rescue, CellTiter-Glo; viability increase, % at 10 µM; actives 0.61% (n = 140,000);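 active = viability gain under doxorubicin at or above a set limit, the compound median plus 3 SD, cut at about 4.7% in these data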;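 note: MRP-1 overexpressing cells given doxorubicin 25 µM after compound pretreatment; 18-22 h compound pretreatment then 72 h with doxorubicin before readout; 0% = doxorubicin-only wells and 100% = vehicle-treated cells without doxorubicin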
* marks the source's active call; other numbers are inactive results; [ ] = remark or other dose.

For Cc1ccc(-c2nnc(SCC(=O)Nc3ccccc3N3CCOCC3)o2)cc1 the results were ERa SRC1 pot 104, ERb SRC1 inh -3, MRP resist rev 7, ERa coact inh -11 and MRP1 act 0.
CCn1c2ccccc2c2cc(C3N=C(N)Nc4nc5ccccc5n43)ccc21 (centres undefined) was read as ERa SRC1 pot 277*[fluorescence artefact?], ERb SRC1 inh 34, MRP resist rev 3, ERa coact inh 27 and MRP1 act -2.
For CCCOc1ccc2c3c(c(=O)oc2c1OCCC)CCCC3 the results were ERa SRC1 pot 76, ERb SRC1 inh 10, MRP resist rev -8, ERa coact inh -2 and MRP1 act 0.
For Cc1cc(OC(F)F)ccc1NC(=O)Nc1ccc([N+](=O)[O-])cc1 the results were MRP1 act -6.
For Cc1cccc(N2CCN(C(=O)Cc3ccc(Br)cc3)CC2)c1C the results were ERa SRC1 pot 95, ERb SRC1 inh -1, MRP resist rev 3, ERa coact inh 12 and MRP1 act 7.9*.
Screening OC(CN1CCN(Cc2ccccc2)CC1)Cn1c2ccccc2c2ccccc21 (centres undefined) returned MRP1 act -5.
For Cc1nnc(C)n1/N=C/c1ccccn1 the results were ERa SRC1 pot 106, ERb SRC1 inh -19, MRP resist rev -9, ERa coact inh -30 and MRP1 act -2.
`Clc1ccc(OCCSc2ncccn2)c2ccccc12` gave ERa SRC1 pot 84, ERb SRC1 inh 1, MRP resist rev 2, ERa coact inh -4 and MRP1 act 5.0*.
Screening Cc1nn(-c2ccccc2)c(Cl)c1/C=N/Nc1ccc(S(=O)(=O)Nc2ccccc2C(=O)O)cc1[N+](=O)[O-] returned ERa SRC1 pot 23, ERb SRC1 inh 64*, MRP resist rev 16, ERa coact inh 89* and MRP1 act -1.
Screening COCCn1c(SCC(=O)Nc2sc(C)c(C)c2C#N)nnc1-c1ccc(OC)cc1 returned ERa SRC1 pot 125, ERb SRC1 inh -6, MRP resist rev -7, ERa coact inh -5 and MRP1 act -3.
For Cc1oc(-c2ccccc2F)nc1CS(=O)(=O)CC(=O)NCc1ccco1 the results were ERa SRC1 pot 22, ERb SRC1 inh 91*[fluorescence artefact?], MRP resist rev 5, ERa coact inh 91*[fluorescence artefact?] and MRP1 act -3.
CCCn1c(=O)c2ccccc2n2c(SCN3C(=O)c4ccccc4C3=O)nnc12 was read as ERa SRC1 pot 111, ERb SRC1 inh 96*[fluorescence artefact?], MRP resist rev -14 and ERa coact inh -3.
Screening CCNC(=O)CC1C(=O)N(c2ccc(F)cc2)C(=O)N1Cc1ccc(OC)cc1 (centres undefined) returned ERa SRC1 pot 138, ERb SRC1 inh -3, MRP resist rev 11, ERa coact inh 55*[fluorescence artefact?] and MRP1 act -4.
For COc1ccc(NC(=O)CSc2nc3c(c(=O)n2-c2ccccc2OC)SCC3)cc1 the results were ERa SRC1 pot 118, ERb SRC1 inh -3, MRP resist rev 24, ERa coact inh -3 and MRP1 act -1.
For O=c1c2sc3nc(N4CCOCC4)c4c(c3c2ncn1Cc1ccco1)CCCC4 the results were ERa SRC1 pot 115, ERb SRC1 inh -2, MRP resist rev -4 and ERa coact inh 5.
COc1ccc(C(=O)Cn2c(C(=O)/C=C/c3ccccc3)nc3ccccc32)cc1 was read as MRP1 act -3.
Screening CCOc1ccc(-c2cc(CCCC(=O)NCc3ccco3)no2)cc1 returned ERa SRC1 pot 204*, ERb SRC1 inh -2, MRP resist rev 1, ERa coact inh -43 and MRP1 act -2.
O=S(=O)(NCCc1csc(-c2cccnc2)n1)c1ccc(Cl)s1 was read as ERa SRC1 pot 32, ERb SRC1 inh 41, MRP resist rev 2, ERa coact inh 83* and MRP1 act 0.
For O=C(c1cc(-c2ccco2)on1)N1CCc2ccccc2C1 the results were ERa SRC1 pot 91, ERb SRC1 inh 51*, MRP resist rev -29, ERa coact inh 58* and MRP1 act -3.
Screening COc1nc(-c2ccccc2)ccc1-c1noc(-c2ccco2)n1 returned ERa SRC1 pot 229*, ERb SRC1 inh 7, MRP resist rev 10, ERa coact inh 6 and MRP1 act 2.
Screening O=C1CC(N2CCCN(C3CC(=O)N(c4ccc(F)cc4)C3=O)CC2)C(=O)N1c1ccc(F)cc1 (centres undefined) returned ERa SRC1 pot 116, ERb SRC1 inh -5, MRP resist rev 9, ERa coact inh -16 and MRP1 act 8.3*.
Screening O=C(NCc1ccc2c(c1)OCO2)c1ccc2c(=O)n(C3CCCC3)c(=O)[nH]c2c1 returned ERa SRC1 pot 109, ERb SRC1 inh 6, MRP resist rev 6, ERa coact inh 3 and MRP1 act -1.
`CCC(C)C(NC(=O)c1ccccc1NC(=O)c1ccco1)C(=O)NC1CCCCC1` (centres undefined) gave ERa SRC1 pot 87, ERb SRC1 inh 21, MRP resist rev -19, ERa coact inh 56*[fluorescence artefact?] and MRP1 act -4.
Screening Nc1c(C(O)(C(F)(F)F)C(F)(F)F)ccc2ccccc12 returned ERa SRC1 pot 286*[fluorescence artefact?], ERb SRC1 inh -1, MRP resist rev 8, ERa coact inh -10 and MRP1 act -4.
`COc1ccc(CC(=O)Nc2ccc(-c3noc(-c4cccc(OC)c4)n3)cc2)cc1` gave ERa SRC1 pot 287*[fluorescence artefact?], ERb SRC1 inh 50, MRP resist rev -5, ERa coact inh 38 and MRP1 act -3.
`Cc1ccc(N2CC(C(=O)Nc3ccccc3C(=O)NC3CCCCC3)CC2=O)cc1C` (centres undefined) gave ERa SRC1 pot 91, ERb SRC1 inh 30, MRP resist rev 9 and ERa coact inh 13.
Screening O=C(NCCN1CCCCCC1)C1CCC(CNS(=O)(=O)c2cccc3cccnc23)CC1 (centres undefined) returned ERa SRC1 pot 75, ERb SRC1 inh 33, MRP resist rev 20, ERa coact inh 60*[fluorescence artefact?] and MRP1 act -2.
Screening COc1ccc(-c2n[nH]c(=S)n2/N=C/C=C/c2ccccc2OC)cc1 returned MRP1 act -1.
Cc1noc(C)c1C(=O)N1CCN(C(=O)c2sc3cc(Cl)ccc3c2Cl)CC1 was read as ERa SRC1 pot 111, ERb SRC1 inh 69*[fluorescence artefact?], MRP resist rev 9, ERa coact inh -4 and MRP1 act -1.
Screening O=C(OCn1nnc2ccccc2c1=O)c1cn(-c2ccccc2)nc1-c1cccnc1 returned ERa SRC1 pot 121, ERb SRC1 inh 43, MRP resist rev -9, ERa coact inh 68* and MRP1 act 0.
For Cc1oc(-c2ccc(Cl)cc2)nc1CN1CCCC(C(=O)NCc2ccccn2)C1 (centres undefined) the results were ERa SRC1 pot 99, ERb SRC1 inh 2, MRP resist rev 4, ERa coact inh -4 and MRP1 act 0.
`Cc1ccc(-c2nn(C)c(=O)c3ccccc23)cc1CNC(=O)Cn1nc(-c2ccccc2)c2ccccc2c1=O` gave ERa SRC1 pot 89, ERb SRC1 inh 48, MRP resist rev -5, ERa coact inh 68*[fluorescence artefact?] and MRP1 act -3.
COc1ccccc1NC(=O)C1=C(C)NC(SCC(=O)c2ccc(C)cc2)=C(C#N)C1c1ccco1 (centres undefined) was read as ERa SRC1 pot 203*, ERb SRC1 inh -2, MRP resist rev -9, ERa coact inh -4 and MRP1 act -2.
